Source: PubChem BioAssay (EPA / NIEHS)
Several values for one entry are separate records, joined by “and”; a condition that tells them apart may be missing. Equal entries are not always repeated. Inconclusive results are not listed. Some structures have more than one record in an assay (separate samples or runs), and their calls can disagree. Activity calls are given as the source filed them. The calls were made as follows, unless noted: active = hit-call score of the fitted dose curve at least 0.9, where 1 is the maximum; inactive = score below 0.9.

What was measured:
[1] = read-out: Human Leukocyte Antigen - DR isotype (HLADR), HLA-DRA (gene 3122); test: BSK_3C_HLADR: BioMAP Diversity Plus: 3C Assay for Human Leukocyte Antigen - DR isotype (HLADR) Biomarker Activity (AID 2283019); settings: primary human endothelial cells (HUVEC); actives raise or lower the signal
In short: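 ELISA readout of surface HLA-DR on human umbilical vein endothelium, taken 24 h after chemical treatment. Gain- and loss-of-signal were both fitted relative to DMSO.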

[2] = read-out: Interleukin-8 (IL8), CXCL8 (gene 3576); test: BSK_3C_IL8: BioMAP Diversity Plus: 3C Assay for Interleukin-8 (IL8) Biomarker Activity (AID 2283020); settings: primary human endothelial cells (HUVEC); actives raise or lower the signal
In short: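 Primary human umbilical vein endothelial cells (3C system) were exposed to test chemical for 24 h, then IL-8 was quantified by ELISA. Responses were fitted bidirectionally against DMSO vehicle as baseline.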

[3] = read-out: Monokine induced gamma interferon (MIG), CXCL9 (gene 4283); test: BSK_3C_MIG: BioMAP Diversity Plus: 3C Assay for Monokine induced gamma interferon (MIG) Biomarker Activity (AID 2283021); settings: primary human endothelial cells (HUVEC); actives raise or lower the signal;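 as to AC50: MIG protein level measured by immunoassay in the treated endothelial cultures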
In short: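 Primary human umbilical vein endothelial cells in the 3C system were exposed to chemical for 24 h, after which MIG was quantified by ELISA. Activity was fitted bidirectionally against DMSO as negative control and baseline.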

[4] = molecular target: human Vitamin D Receptor (VDR), VDR (gene 7421) (UniProt P11473); test: ATG_VDR_TRANS: Attagene TRANS-FACTORIAL HepG2 Assay for human Vitamin D Receptor (VDR) (AID 2283022; active = hit-call score of the fitted dose curve at least 0.9, where 1 is the maximum)
In short: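 Steps: transfect HepG2 with GAL4-UAS-driven reporter constructs; dose compounds 24 h; isolate RNA, reverse-transcribe, PCR-amplify with 6-FAM-labelled primer extension and HpaI digestion; quantify fragments by capillary electrophoresis relative to DMSO.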

[5] = BSK_3C_SRB: Viability Assessment in the BioMAP Diversity Plus: 3C Assay (AID 2283023); settings: primary human endothelial cells (HUVEC);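 also: fitted both ways against DMSO so a hit may be signal rise or drop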
In short: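 Absorbance at 560 nm of sulforhodamine B-stained (0.1%) total protein served as a cytotoxicity readout in human umbilical vein endothelial cells, 24 h after chemical treatment. Signal was fitted bidirectionally relative to DMSO.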

[6] = read-out: Matrix Metallopeptidase 1 (MMP1), MMP1 (gene 4312); test: BSK_BE3C_MMP1: BioMAP Diversity Plus: BE3C Assay for Matrix Metallopeptidase 1 (MMP1) Biomarker Activity (AID 2283024); settings: primary human bronchial epithelial cells; actives raise or lower the signal
In short: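 Primary human bronchial epithelial cells were dosed with test chemicals, and MMP1 levels were measured by ELISA 24 h later. Data were fitted bidirectionally against DMSO as the negative control and activity baseline.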

[7] = BSK_3C_Vis: BioMAP Diversity Plus: 3C Assay for Morphology Visualization (AID 2283025); settings: primary human endothelial cells (HUVEC);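 also: fitted both ways so gain or loss versus DMSO counts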
In short: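 Human umbilical vein endothelial cells in the 3C system were imaged by light microscopy 24 h after chemical dosing to record cell morphology. Activity was fitted bidirectionally against DMSO as negative control and baseline; the endpoint serves as a background control.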

[8] = read-out: Pselectin, SELP (gene 6403); test: BSK_4H_Pselectin: BioMAP Diversity Plus: 4H Assay for Pselectin Biomarker Activity (AID 2283026); settings: primary human endothelial cells (HUVEC); actives raise or lower the signal
In short: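 Primary human umbilical vein endothelial cells were exposed to test chemical for 24 h, then cell-surface P-selectin was quantified by ELISA. Activity was fitted bidirectionally against DMSO as negative control and baseline.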

[9] = BSK_BE3C_SRB: Viability Assessment in the BioMAP Diversity Plus: BE3C Assay (AID 2283028); settings: primary human bronchial epithelial cells
In short: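 Cells (human bronchial epithelial, primary) are treated with chemicals, and after 24 h the parallel cultures are fixed in 10% TCA. These are then stained with 0.1% SRB and read at 560 nm. Gain or loss of signal is fitted relative to DMSO.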

[10] = read-out: Thrombomodulin, THBD (gene 7056); test: BSK_3C_Thrombomodulin: BioMAP Diversity Plus: 3C Assay for Thrombomodulin Biomarker Activity (AID 2283029); settings: primary human endothelial cells (HUVEC); actives raise or lower the signal
In short: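 Primary human umbilical vein endothelial cells (3C system) were exposed to chemical for 24 h, then thrombomodulin levels were measured by ELISA. Activity was fitted bidirectionally against the DMSO negative control as baseline.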

[11] = read-out: Urokinase-type plasminogen activator receptor (uPAR), PLAUR (gene 5329); test: BSK_4H_uPAR: BioMAP Diversity Plus: 4H Assay for Urokinase-type plasminogen activator receptor (uPAR) Biomarker Activity (AID 2283030); settings: primary human endothelial cells (HUVEC); actives raise or lower the signal
In short: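 Cell-surface uPAR ELISA signal, measured 24 h after dosing human umbilical vein endothelial cells, was analyzed with bidirectional fitting relative to DMSO. Parallel SRB staining of total protein tracked overt cytotoxicity.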

[12] = read-out: Vascular endothelial growth factor receptor 2 (Homo sapiens) (UniProt P35968); test: BSK_4H_VEGFRII: BioMAP Diversity Plus: 4H Assay for Vascular endothelial growth factor receptor 2 (VEGFR2) Biomarker Activity (AID 2283031); settings: primary human endothelial cells (HUVEC); actives raise or lower the signal;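 as to AC50: cell-surface VEGFR2 protein level quantified by ELISA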
In short: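 ELISA read-out of VEGFRII in primary human umbilical vein endothelium, taken 24 h after chemical treatment. Responses are expressed relative to DMSO, with bidirectional fitting.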

[13] = read-out: Human Leukocyte Antigen - DR isotype (HLADR), HLA-DRA (gene 3122); test: BSK_BE3C_HLADR: BioMAP Diversity Plus: BE3C Assay for Human Leukocyte Antigen - DR isotype (HLADR) Biomarker Activity (AID 2283032); settings: primary human bronchial epithelial cells; actives raise or lower the signal
In short: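 Human primary bronchial epithelial cells in the BE3C system were exposed to chemicals for 24 h, after which HLA-DR levels were quantified by ELISA. Activity was fitted bidirectionally, gain or loss of signal, against DMSO as negative control and baseline.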

[14] = read-out: Vascular cell adhesion molecule 1 (VCAM1), VCAM1 (gene 7412); test: BSK_4H_VCAM1: BioMAP Diversity Plus: 4H Assay for Vascular cell adhesion molecule 1 (VCAM1) Biomarker Activity (AID 2283033); settings: primary human endothelial cells (HUVEC); actives raise or lower the signal
In short: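 Primary human umbilical vein endothelial cells were exposed to chemicals for 24 h, after which VCAM-1 was quantified by ELISA. Responses were fitted bidirectionally against DMSO as negative control and activity baseline.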

[15] = read-out: Interferon-gamma inducible Protein 10 (IP10), CXCL10 (gene 3627); test: BSK_BE3C_IP10: BioMAP Diversity Plus: BE3C Assay for Interferon-gamma inducible Protein 10 (IP10) Biomarker Activity (AID 2283034); settings: primary human bronchial epithelial cells; actives raise or lower the signal
In short: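 Human primary bronchial epithelial cells were exposed to chemicals for 24 hours, after which IP-10 levels were measured by ELISA. Data were fitted bidirectionally against DMSO, which served as the negative control and activity baseline.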

[16] = read-out: Monokine induced gamma interferon (MIG), CXCL9 (gene 4283); test: BSK_BE3C_MIG: BioMAP Diversity Plus: BE3C Assay for Monokine induced gamma interferon (MIG) Biomarker Activity (AID 2283035); settings: primary human bronchial epithelial cells; actives raise or lower the signal;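 also: MIG protein measured by ELISA in BE3C cultures after 24 h of dosing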
In short: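 Primary human bronchial epithelial cells treated for 24 h; MIG levels measured by ELISA, fitted bidirectionally versus DMSO. Parallel SRB total-protein staining assessed cytotoxicity.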

[17] = read-out: Transforming growth factor beta 1 (TGFb1), TGFB1 (gene 7040); test: BSK_BE3C_TGFb1: BioMAP Diversity Plus: BE3C Assay for Transforming growth factor beta 1 (TGFb1) Biomarker Activity (AID 2283036); settings: primary human bronchial epithelial cells; actives raise or lower the signal
In short: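 Human primary bronchial epithelial cells (BE3C system) were dosed with chemical and TGF-b1 levels measured by ELISA at 24 h. Activity was fitted bidirectionally relative to DMSO negative control as baseline.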

[18] = read-out: Plasminogen activator inhibitor-1 (PAI1), SERPINE1 (gene 5054); test: BSK_BE3C_PAI1: BioMAP Diversity Plus: BE3C Assay for Plasminogen activator inhibitor-1 (PAI1) Biomarker Activity (AID 2283037); settings: primary human bronchial epithelial cells; actives raise or lower the signal
In short: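 Human primary bronchial epithelial cells were exposed to chemical for 24 h, then PAI-1 was quantified by ELISA. Activity was fitted bidirectionally relative to the DMSO negative control baseline.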

[19] = read-out: urokinase plasminogen activator (uPA), PLAU (gene 5328); test: BSK_BE3C_uPA: BioMAP Diversity Plus: BE3C Assay for urokinase plasminogen activator (uPA) Biomarker Activity (AID 2283038); settings: primary human bronchial epithelial cells; actives raise or lower the signal;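 also: uPA protein level quantified by ELISA in cell cultures; uPA read one day after compound addition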
In short: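 Bronchial epithelial cells (human, primary); chemical 24 h; uPA by ELISA; bidirectional fit vs DMSO. SRB (0.1%, after 10% TCA fixation, 560 nm) in parallel cultures for cytotoxicity.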

[20] = BSK_4H_SRB: Viability Assessment in the BioMAP Diversity Plus: 4H Assay (AID 2283027); settings: primary human endothelial cells (HUVEC);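 also: cells exposed to compound for 24 h before staining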;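 as to AC50: curves fitted both ways versus DMSO so AC50 may be loss or gain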
In short: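 Human umbilical vein endothelial cells, 24 h after chemical dosing; total protein measured by 0.1% sulforhodamine B staining after 10% TCA fixation, read at 560 nm. Bidirectional fitting against DMSO.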

Measured: AC50

Chain of human Vitamin D Receptor (VDR), VDR (gene 7421) (P11473 whole entry, looked up, the tested form may be a part): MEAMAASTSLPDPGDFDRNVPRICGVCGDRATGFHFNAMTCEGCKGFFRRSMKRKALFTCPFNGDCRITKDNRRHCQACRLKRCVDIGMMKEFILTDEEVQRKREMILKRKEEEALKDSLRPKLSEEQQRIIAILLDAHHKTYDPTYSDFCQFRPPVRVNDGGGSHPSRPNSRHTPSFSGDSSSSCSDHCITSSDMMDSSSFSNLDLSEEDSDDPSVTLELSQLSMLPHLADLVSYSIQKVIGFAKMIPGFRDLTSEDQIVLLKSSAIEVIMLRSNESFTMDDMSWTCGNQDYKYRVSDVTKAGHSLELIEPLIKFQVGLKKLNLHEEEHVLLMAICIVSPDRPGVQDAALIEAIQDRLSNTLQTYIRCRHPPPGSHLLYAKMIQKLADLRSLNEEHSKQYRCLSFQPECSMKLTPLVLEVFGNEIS

Cc1ccc([N+](=O)[O-])cc1C
not listed: [20]
inactive: all other assays above

O=P(Oc1ccccc1)(Oc1ccccc1)Oc1ccccc1
active: [1] 33.1 µM | [2] 29.4 µM | [5] 30.2 µM | [7] 37.5 µM | [8] 33.2 µM | [11] 29.9 µM | [14] 26.8 µM | [15] 26.3 µM | [18] 10.6 µM
inactive: [3] | [4] | [6] | [9] | [10] | [12] | [16] | [17] | [19]

OCC(F)(F)OC(F)(F)C(F)(F)OC(F)(F)C(F)(F)OC(F)(F)F
active: [1] 31.5 µM and 49.7 µM | [2] 40.7 µM and 42.9 µM | [3] 38.9 µM and 48.5 µM | [8] 52.2 µM and 44.9 µM | [20] 47.5 µM and 18.3 µM | [11] 50.3 µM and 44.6 µM | [12] 42.9 µM
inactive: [4] | [6] | [9] | [10] | [12] | [13] | [14] | [15] | [16] | [18] | [19]

Cc1c([N+](=O)[O-])cc2c(c1[N+](=O)[O-])C(C)(C)CC2(C)C
active: [1] 11.9 µM | [2] 2.03 µM | [7] 37.5 µM | [13] 8.05 µM | [15] 20 µM | [17] 13.5 µM | [18] 5 µM
not listed: [4]
inactive: all other assays above

Nc1ccc(Cl)cc1
not listed: [4]
inactive: all other assays above

OCC1CO1 (stereo unspecified)
not listed: [4]
inactive: all other assays above

CC(Cl)CN(C)C (stereo unspecified)
active: [1] 7.97 µM
not listed: [4]
inactive: all other assays above
